Screening data: PubChem, several laboratories
In the library only some 1.4% were active in any assay of this set; here they are far more common.
V-ATPase pH: regulators of yeast V-ATPase proton pumping, primary screen, pHLuorin cytosolic pH fluorescence; S. cerevisiae; 350,000 tested, 0.37% active; response, % at 10 µM; in the data active = response mostly above about 7.3%, no sharp cut-off; inactive = mostly below about 5.4%; note: actives read high
H9c2 protect: cardioprotection against H2O2-induced cell death, primary screen, uHTS, H9c2 cells, ATPLite luminescence. H9c2 cardiomyocytes, H2O2 injury protection, 2 h. protection from H2O2 cell death, % at 20 µM. 360,000 tested, 0.63% active;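 active = compounds giving at least 50% protection of heart cells from peroxide-induced death in the single-dose screen, raw or plate-pattern-corrected value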;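 note: 0% = DMSO wells with peroxide and 100% = DMSO wells without peroxide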
MIN6 prolif: inducers of MIN6 beta-cell proliferation, primary screen, ATP luminescence, uHTS; MIN6 cells proliferation, ATPlite luminescence, 48 h; cells starved in 0.2% serum; 100% = growth in 10% serum; proliferation, % at 10 µM; 330,000 tested, 0.29% active;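 active = compounds whose signal lies at least 3.5 SD above the mean of all wells on their plate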;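 note: 0% = DMSO-treated cells in low-serum medium and 100% = 10% serum control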
pCIP destab: p/CIP-EGFP fusion destabilizers, primary screen, fluorescence, F442A cells; 290,000 tested, 0.01% active; 16 h; AID 1984, 2009; Q05BA5; decrease of EGFP signal, % at 10 µM;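 active = EGFP signal decrease of at least 30% at 10 µM or well 3 SD below plate mean, unless failing retest; inactive = the rest, including hits failing retest or dose response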
CR mimetic SO: reduction of superoxide in aged yeast, primary screen, HTS. AID 2690, 2010. S. cerevisiae aged cells, superoxide DHE fluorescence; active compounds read low. 330,000 tested, 0.18% active. superoxide response (% of plate mean), % at 10 µM;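 active = superoxide response under a set limit, about three screen SD below normal, cut at about 65% in these data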;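 note: yeast aged for seven days with compound at 30 °C before DHE staining; 100% = average MFI of all compound-treated wells on the plate with controls excluded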
HSV replic up: enhancers of HSV replication in host cells, fold increase, host cell viability; HSV replication augmentation in cells; AID 1956, 2009; 220,000 tested, 0.005% active; maximum fold increase; in the data active = maximum fold increase above about 1.5; tested in PC3 cells
CR mimetic CP: superoxide lowering in aged yeast cells, confirmation, cherry picked compounds. AID 434994, 2010. shares compounds with CR mimetic SO. S. cerevisiae aging, superoxide DHE fluorescence; active compounds read low. superoxide response (% of plate), % at 10 µM. 850 tested, 1% active;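 active = superoxide signal below 65% of the plate average of sample wells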;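 note: cells aged with compound for 7 days at 30 degrees C before staining; 100% equals mean DHE fluorescence of all compound wells on the plate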
DHE fluor count: DHE quenching or ROS scavenging interference in aged yeast, artefact control for yeast caloric restriction mimetic project, S. cerevisiae BY4741, flow cytometry; fluorescence response, % at 10 µM; AID 435000, 2010; shares compounds with CR mimetic SO; DHE fluorescence; active compounds read low; 850 tested, under 10 active;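 active = fluorescence response below 15%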;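 note: percent of the mean fluorescence averaged over all compound wells on the plate; lower means stronger quenching of DHE signal or ROS scavenging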
Starred values were filed as active, the others as inactive; i = inactive; / = no result shown.

SMILES	V-ATPase pH	H9c2 protect	MIN6 prolif	pCIP destab	CR mimetic SO	HSV replic up	CR mimetic CP	DHE fluor count
CCc1ccccc1NC(=O)CN(C)C(=O)c1cccc(S(=O)(=O)N2CCCCCC2)c1	-3	0	-4	/	90	/	/	/
CC(C)CNC(=S)NNC(=O)c1csc2c1CCC(C)C2 (configuration not stated)	1	-6	-2	2	59*	i	91	89
COc1ccc(Nc2nc3ccccc3n3nnnc23)cc1	-1	32	6	6	96	i	/	/
CCOC(=O)N1CCN(c2ccc(C(=O)CC)cc2F)CC1	-2	-14	0	-6	111	i	/	/
CCOC(=O)c1c(NC(=O)C2CCN(S(=O)(=O)c3cccs3)CC2)sc(C)c1C	1	-13	1	-5	97	i	/	/
CCN1CCN(c2ncnc3sc4c(c23)CCC(C)C4)CC1 (configuration not stated)	-2	4	-1	9	51*	/	99	91
CCNC(=O)N1c2ccc(OC)cc2C(C)=CC1(C)C	-4	0	-1	1	61*	i	110	112
CC(C)Nc1ncnc2c1cnn2-c1ccccc1	5	-19	-4	2	103	i	108	89
COc1ccccc1C1CCN(C(=O)c2ccc(Cl)cc2)CC1	-4	4	-4	-7	37*	/	96	101
COc1ccc(NC(C)=O)cc1NC(=O)CSc1nnc(-c2ccc(F)cc2)n1N	-2	-1	-4	11	93	i	111	106
Cc1ccc(Oc2ccc(Cl)cc2N)cc1	0	-5	-1	2	93	i	/	/
CCC(C)NC(=O)CSc1nnc(-c2cc(OC)c(OC)c(OC)c2)c(-c2cc(OC)c(OC)c(OC)c2)n1 (configuration not stated)	-4	1	0	1	94	/	/	/
Cc1cc(SCC(=O)NC2(C#N)CCCCC2)nc2c(C)cccc12	6	-4	9	/	64*	/	99	103
CCC(C)NC(=O)C1CCN(S(=O)(=O)c2ccc(OC)cc2)CC1 (configuration not stated)	5	1	1	4	111	i	/	/
Oc1c(Br)cc(Br)cc1/C=N/n1c(-c2ccccc2)n[nH]c1=S	-1	32	-4	13	97	/	/	/
C[C@H]1CN([C@@H](C)CO)S(=O)(=O)c2ccc(Br)cc2O[C@H]1CN(C)C(=O)Cc1ccncc1	/	3	/	/	/	/	/	/
CCC(=O)c1ccc(N2CCN(C(=O)c3ccccc3)CC2)c(F)c1	3	-14	-2	-10	85	i	106	96
Cn1c(SCC(=O)O)nnc1-c1ccc2ncccc2c1	/	/	1	-7	106	i	/	/
COC(=O)c1c(NC(=O)CN2CCN(c3ncccn3)CC2)sc(C(N)=O)c1C	1	16	1	-1	80	/	/	/
COc1ccccc1C1CCN(C(=O)c2ccccc2)CC1	2	0	0	0	96	/	/	/
CCCCCCn1nc(C(=O)N(CCOC)c2c(N)n(CCCC)c(=O)[nH]c2=O)c2ccccc2c1=O	-5	-8	-2	/	99	/	/	/
O=C(COC(=O)c1cc(S(=O)(=O)N2CCOCC2)ccc1F)c1ccccc1	-4	7	-3	/	97	/	/	/
COc1ccc(NS(=O)(=O)c2cc(NC(=O)c3cc(=O)c4ccccc4o3)ccc2OC)cc1	-3	42	-2	-3	101	i	/	/
COc1cc(SC)ccc1C(=O)N1CCN(c2ccc(O)cc2)CC1	1	5	-4	-1	86	i	100	94
O=C(CNCc1ccc(F)cc1)Nc1cc(S(=O)(=O)N2CCOCC2)ccc1Cl	2	-3	-2	/	90	/	/	/
SMILES	V-ATPase pH	H9c2 protect	MIN6 prolif	pCIP destab	CR mimetic SO	HSV replic up	CR mimetic CP	DHE fluor count
O=C(NNC(=O)c1ccc(Cl)cc1Cl)Nc1ccccc1	-5	-4	0	-1	63*	i	99	89
Cc1cc(C)c(NC(=O)COC(=O)/C=C/c2cccs2)c(C)c1	-2	2	-2	4	81	i	/	/
O=C(COC(=O)CCCSc1nc2ccccc2[nH]1)Nc1ccc(Cl)cc1	-3	4	2	12	105	i	/	/
NNC(=O)C1COc2cc3ccccc3cc2O1 (configuration not stated)	-2	4	0	2	101	/	/	/
CC(C)C(=O)N1CCCC1(C)C(=O)NCc1ccc(Cl)cc1 (configuration not stated)	/	2	/	/	/	/	/	/
O=S(=O)(Nc1ccc2c(c1)OCO2)c1ccc(Cl)cc1F	0	-1	-1	/	86	/	/	/
Cc1ccc(S(=O)(=O)N(CC(=O)c2ccc(Cl)cc2)C(=O)N2CCN(C)CC2)cc1	1	0	-3	/	86	/	/	/
CC(/C=N/NC(=O)c1cc(-c2cccn2C)n[nH]1)=C\c1ccccc1	4	7	-1	-11	111	i	/	/
COc1ccc(N2CCN(C3CCCN(C(=O)CCN4CCCCO4)C3)CC2)cc1 (configuration not stated)	-4	0	-1	-6	/	/	/	/
COc1ccc(C)cc1S(=O)(=O)Nc1cc(Cl)ccc1Cl	0	-4	-3	-4	91	i	92	97
COc1ccc(S(=O)(=O)N2CCCC2)cc1C(=O)O	-3	-2	-2	-53	90	/	88	98
O=C(NCCN1CCOCC1)c1ccccc1Cl	1	-1	-2	11	95	/	/	/
Cc1nc2ccccn2c1C(=O)NNC(=O)Nc1cccc(C(F)(F)F)c1	-2	-1	-3	0	64*	/	105	89
CCOC(=O)C(=NO)C1=CSC2=NNC(C)(C)N12	0	4	/	/	/	/	/	/
COc1cc(NC(=O)CSc2ccc(-c3ccccn3)nn2)cc(OC)c1	2	70*	-3	-2	101	/	102	124
N#C/C(=N\Nc1cccc(C(F)(F)F)c1)C(=O)c1ccsc1	-4	-14	-4	-34	64*	i	108	106
O=C(NC1CCCCC1)C(c1ccc(F)cc1)N(Cc1ccc2c(c1)OCO2)C(=O)c1cnsn1 (configuration not stated)	-2	6	-3	-33	108	i	/	/
